The full data set covers some 8,800 targets. This sample favours those with a hit. About 0.5% of all pairs of compound and target were hits.
Experiments:
Assay in all cases: log2 fold change, soluble protein after heating vs DMSO (PISA); higher = thermal stabilisation; K562 lysate, 10 uM; active = over 0.2 and 3.5 SD of the protein, either way, in both replicates (recomputed)
nilotinib = compound: Cc1cn(-c2cc(NC(=O)c3ccc(C)c(Nc4nccc(-c5cccnc5)n4)c3)cc(C(F)(F)F)c2)cn1 [nilotinib]
Outline: (§1)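 Thermal stability, expressed as log-two fold change relative to solvent controls, is given from duplicates. Crude K562 extract in PBS pH 7.4 with 1 mM MgCl2, at 1 mg/mL protein, was treated with 10 μM compound for 30 min and heated in aliquots for 3 min across 48°C-58°C. After pooling, adjustment to 0.5% NP-40 at 4°C and centrifugation at 21,000xg for 90 min, supernatant protein was measured by TMTpro 16plex LC-MS/MS with channel sums equalised.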

[1] = compound: Cc1nc(Nc2n[nH]c3c2CN(C(=O)N[C@H](CN(C)C)c2ccccc2)C3(C)C)c2sccc2n1
Outline: as §1

dasatinib = compound: Cc1nc(Nc2ncc(C(=O)Nc3c(C)cccc3Cl)s2)cc(N2CCN(CCO)CC2)n1 [dasatinib]
Outline: as §1

[2] = compound: Cc1ncc(-c2ccnc(Nc3ccc(S(C)(=O)=O)cc3)n2)n1C(C)C
Outline: as §1

[3] = compound: Cn1cc(-c2ccc3c(c2)CCN3C(=O)Cc2cccc(C(F)(F)F)c2)c2c(N)ncnc21
Outline: as §1

quisinostat = compound: Cn1cc(CNCC2CCN(c3ncc(C(=O)NO)cn3)CC2)c2ccccc21 [quisinostat]
Outline: as §1

tipifarnib = compound: Cn1cncc1[C@@](N)(c1ccc(Cl)cc1)c1ccc2c(c1)c(-c1cccc(Cl)c1)cc(=O)n2C [tipifarnib]
Outline: as §1

[4] = compound: NC(=O)Nc1cc(-c2cccc(F)c2)sc1C(=O)N[C@H]1CCCNC1
Outline: as §1

[5] = compound: NC(=O)c1cnc(N[C@@H]2CCCC[C@@H]2N)nc1Nc1cccc(-n2nccn2)c1
Outline: as §1

[6] = compound: NC1(c2ccc(-c3nc4ccn5c(=O)[nH]nc5c4cc3-c3ccccc3)cc2)CCC1
Outline: as §1

[7] = compound: NCC(=O)Nc1ccc(-n2nc(C(F)(F)F)cc2-c2ccc3c(ccc4ccccc43)c2)cc1
Outline: as §1

vorinostat = compound: O=C(CCCCCCC(=O)Nc1ccccc1)NO [vorinostat]
Outline: as §1

silmitasertib = compound: O=C(O)c1ccc2c(c1)nc(Nc1cccc(Cl)c1)c1ccncc12 [silmitasertib]
Outline: as §1

[8] = compound: O=C1NC(=O)C(c2cnc3ccccn23)=C1c1cn2c3c(cc(F)cc13)CN(C(=O)N1CCCCC1)CC2
Outline: as §1

entospletinib = compound: c1cn2cc(-c3ccc4cn[nH]c4c3)nc(Nc3ccc(N4CCOCC4)cc3)c2n1 [entospletinib]
Outline: as §1

Measured: log2 fold change

COQ8A (UniProt Q8NI60)
inactive: nilotinib 0.091 | [1] -0.013 | dasatinib 0.394 | [2] -0.211 | [3] -0.05 | quisinostat 0.082 | tipifarnib 0.032 | [4] 0.051 | [5] 0.348 | [6] 0.004 | [7] -0.043 | vorinostat -0.042 | silmitasertib -0.161 | [8] 0.016 | entospletinib 0.053

DOCK10 (UniProt Q96BY6)
inactive: nilotinib -0.046 | [1] -0.008 | dasatinib -0.086 | [2] -0.081 | [3] 0.025 | tipifarnib -0.129 | [4] -0.011 | [5] 0.029 | [6] -0.086 | [7] 0 | vorinostat -0.07 | silmitasertib 0.143 | [8] -0.064 | entospletinib 0.023
active: quisinostat -0.636

DDX39A (UniProt O00148)
active: vorinostat -0.383
inactive: nilotinib -0.002 | [1] 0.02 | dasatinib 0.001 | [2] 0.007 | [3] 0.06 | quisinostat -0.018 | tipifarnib -0.053 | [4] 0.075 | [5] 0.036 | [6] -0.013 | [7] 0.017 | silmitasertib 0.017 | [8] 0.036 | entospletinib -0.033

COQ9 (UniProt O75208)
inactive: nilotinib 0.021 | [1] 0.03 | dasatinib -0.021 | [2] 0 | [3] -0.007 | quisinostat 0.036 | tipifarnib -0.016 | [4] 0 | [5] 0.002 | [6] -0.018 | [7] 0.005 | vorinostat 0.084 | silmitasertib 0.002 | [8] 0.031 | entospletinib -0.012

DMAC2L (UniProt Q99766)
UniProt Q99766, sequence (Q99766 whole entry, looked up): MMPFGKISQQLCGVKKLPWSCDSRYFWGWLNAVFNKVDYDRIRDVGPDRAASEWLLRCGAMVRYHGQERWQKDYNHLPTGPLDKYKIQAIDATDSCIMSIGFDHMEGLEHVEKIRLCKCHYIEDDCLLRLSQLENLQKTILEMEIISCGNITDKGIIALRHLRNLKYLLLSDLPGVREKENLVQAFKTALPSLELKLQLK
inactive: nilotinib -0.021 | [1] 0.001 | dasatinib 0.059 | [2] -0.04 | [3] -0.009 | quisinostat 0.012 | tipifarnib -0.017 | [4] -0.032 | [5] -0.006 | [6] 0.111 | [7] -0.023 | vorinostat -0.174 | silmitasertib 0.037 | [8] -0.038 | entospletinib 0.022

DCTN1 isoform 4 (UniProt Q14203)
inactive: nilotinib 0.304 | [1] -0.331 | dasatinib -0.163 | [2] -0.288 | [3] -0.051 | quisinostat -0.064 | tipifarnib -0.064 | [4] 0.074 | [5] 0.139 | [6] 0.169 | [7] 0.144 | vorinostat -0.143 | silmitasertib -0.027 | [8] 0.011 | entospletinib -0.085

CNOT2 (UniProt Q9NZN8)
inactive: nilotinib 0.013 | [1] -0.011 | dasatinib -0.024 | [2] 0.009 | [3] -0.018 | quisinostat -0.026 | tipifarnib -0.074 | [4] 0.024 | [5] 0.02 | [6] -0.001 | [7] 0.044 | silmitasertib 0.015 | [8] -0.009 | entospletinib -0.015
active: vorinostat -0.207

DDX20 (UniProt Q9UHI6)
inactive: nilotinib -0.009 | [1] 0.008 | dasatinib -0.054 | [2] 0.003 | [3] 0.058 | quisinostat -0.058 | tipifarnib -0.01 | [4] 0.095 | [5] 0.03 | [6] -0.024 | [7] 0.007 | silmitasertib 0.069 | [8] 0.022 | entospletinib -0.008
active: vorinostat -0.348

CNP (UniProt P09543)
UniProt P09543, sequence (P09543 whole entry, looked up): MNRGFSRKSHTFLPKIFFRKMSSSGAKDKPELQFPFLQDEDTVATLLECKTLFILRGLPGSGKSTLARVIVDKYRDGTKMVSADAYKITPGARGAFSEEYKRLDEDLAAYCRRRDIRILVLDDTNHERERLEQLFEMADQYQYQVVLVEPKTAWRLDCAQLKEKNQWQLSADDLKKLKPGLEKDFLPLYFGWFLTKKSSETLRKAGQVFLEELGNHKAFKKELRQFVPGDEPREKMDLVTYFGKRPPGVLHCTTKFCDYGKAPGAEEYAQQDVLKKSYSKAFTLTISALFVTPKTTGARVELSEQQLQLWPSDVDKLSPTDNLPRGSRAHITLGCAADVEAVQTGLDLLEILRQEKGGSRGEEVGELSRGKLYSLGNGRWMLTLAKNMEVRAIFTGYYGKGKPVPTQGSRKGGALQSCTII
inactive: nilotinib 0.033 | [1] 0.023 | dasatinib -0.047 | [2] -0.007 | [3] 0.003 | quisinostat -0.028 | tipifarnib -0.055 | [4] -0.009 | [5] -0.007 | [6] -0.009 | [7] -0.017 | silmitasertib -0.001 | [8] 0.059 | entospletinib 0.017
active: vorinostat -0.298

CSK (UniProt P41240)
UniProt P41240, sequence (P41240 whole entry, looked up): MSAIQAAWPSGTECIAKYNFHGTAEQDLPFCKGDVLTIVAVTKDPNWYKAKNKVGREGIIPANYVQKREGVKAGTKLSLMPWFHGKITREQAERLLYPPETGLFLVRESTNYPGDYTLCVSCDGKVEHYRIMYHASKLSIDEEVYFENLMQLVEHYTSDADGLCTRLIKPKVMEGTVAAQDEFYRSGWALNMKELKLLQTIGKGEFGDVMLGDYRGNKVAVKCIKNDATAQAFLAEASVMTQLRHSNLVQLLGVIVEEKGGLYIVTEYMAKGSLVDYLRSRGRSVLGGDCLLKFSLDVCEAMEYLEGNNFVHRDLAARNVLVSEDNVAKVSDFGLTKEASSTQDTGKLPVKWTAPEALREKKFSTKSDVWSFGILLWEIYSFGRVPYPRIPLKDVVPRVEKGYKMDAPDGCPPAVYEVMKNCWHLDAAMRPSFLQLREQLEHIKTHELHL
active: dasatinib 0.578 | [4] 0.646
inactive: nilotinib 0.144 | [1] 0.125 | [2] 0.002 | [3] 0.102 | quisinostat -0.08 | tipifarnib -0.041 | [5] 0.071 | [6] -0.043 | [7] -0.008 | vorinostat -0.262 | silmitasertib -0.006 | [8] -0.021 | entospletinib 0.195

DPH5 isoform 5 (UniProt Q9H2P9)
active: dasatinib 0.418 | [6] 0.377
inactive: nilotinib -0.01 | [1] 0.289 | [2] 0.009 | [3] 0.062 | quisinostat 0.003 | tipifarnib 0.017 | [4] -0.048 | [5] -0.025 | [7] -0.046 | vorinostat -0.06 | silmitasertib -0.015 | [8] 0.077 | entospletinib -0.011

DEF6 (UniProt Q9H4E7)
UniProt Q9H4E7, sequence (Q9H4E7 whole entry, looked up): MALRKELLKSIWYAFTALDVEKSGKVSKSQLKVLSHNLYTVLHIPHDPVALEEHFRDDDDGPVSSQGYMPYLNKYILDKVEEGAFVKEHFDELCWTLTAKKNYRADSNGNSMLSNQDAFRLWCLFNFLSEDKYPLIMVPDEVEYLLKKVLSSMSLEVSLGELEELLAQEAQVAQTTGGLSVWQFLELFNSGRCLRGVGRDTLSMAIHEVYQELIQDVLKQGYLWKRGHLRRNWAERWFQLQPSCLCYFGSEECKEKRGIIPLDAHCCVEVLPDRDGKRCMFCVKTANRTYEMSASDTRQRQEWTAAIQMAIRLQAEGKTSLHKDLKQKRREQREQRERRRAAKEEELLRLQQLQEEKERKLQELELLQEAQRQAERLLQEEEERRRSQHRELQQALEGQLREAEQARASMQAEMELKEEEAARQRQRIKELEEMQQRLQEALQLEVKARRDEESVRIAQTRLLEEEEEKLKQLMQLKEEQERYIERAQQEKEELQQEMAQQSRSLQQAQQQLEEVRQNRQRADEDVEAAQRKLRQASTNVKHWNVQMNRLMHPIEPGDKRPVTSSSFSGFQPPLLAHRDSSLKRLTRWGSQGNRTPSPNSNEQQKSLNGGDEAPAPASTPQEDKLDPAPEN
inactive: nilotinib -0.058 | [1] 0.046 | dasatinib -0.034 | [2] 0.033 | [3] 0.006 | quisinostat -0.044 | tipifarnib 0.027 | [4] 0.067 | [5] 0.044 | [6] -0.01 | [7] 0.085 | silmitasertib 0.032 | [8] -0.045 | entospletinib 0.022
active: vorinostat -0.416

CMPK2 (UniProt Q5EBM0)
inactive: nilotinib -0.075 | [1] -0.01 | dasatinib -0.067 | [2] 0.005 | [3] -0.011 | quisinostat -0.02 | tipifarnib 0.042 | [4] 0.032 | [5] -0.006 | [6] 0.013 | [7] -0.002 | silmitasertib 0.005 | [8] 0.064 | entospletinib 0
active: vorinostat -0.323

CKAP2 (UniProt Q8WWK9)
UniProt Q8WWK9, sequence (Q8WWK9 whole entry, looked up): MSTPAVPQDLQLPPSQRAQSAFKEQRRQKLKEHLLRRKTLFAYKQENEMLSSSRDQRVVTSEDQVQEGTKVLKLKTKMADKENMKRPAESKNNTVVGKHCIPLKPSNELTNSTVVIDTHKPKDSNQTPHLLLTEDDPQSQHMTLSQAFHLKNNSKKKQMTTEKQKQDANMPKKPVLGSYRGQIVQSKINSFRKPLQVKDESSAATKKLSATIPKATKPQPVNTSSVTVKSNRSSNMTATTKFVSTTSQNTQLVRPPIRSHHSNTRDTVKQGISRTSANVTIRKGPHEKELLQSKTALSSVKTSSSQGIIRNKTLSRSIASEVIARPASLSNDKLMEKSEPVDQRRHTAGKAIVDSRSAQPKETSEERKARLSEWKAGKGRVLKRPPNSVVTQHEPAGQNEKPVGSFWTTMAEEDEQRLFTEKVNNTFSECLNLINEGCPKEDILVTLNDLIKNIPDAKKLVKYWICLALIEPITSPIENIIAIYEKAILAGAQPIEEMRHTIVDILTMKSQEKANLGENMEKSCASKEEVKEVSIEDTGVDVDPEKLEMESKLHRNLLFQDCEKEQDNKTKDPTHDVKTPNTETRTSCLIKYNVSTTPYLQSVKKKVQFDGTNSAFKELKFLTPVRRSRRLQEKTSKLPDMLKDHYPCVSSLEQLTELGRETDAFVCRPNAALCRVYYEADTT
active: [7] 0.434
inactive: nilotinib 0.075 | [1] 0.07 | dasatinib 0.004 | [2] 0.036 | [3] -0.014 | quisinostat -0.098 | tipifarnib -0.053 | [4] -0.015 | [5] -0.049 | [6] -0.023 | vorinostat 0.011 | silmitasertib -0.013 | [8] -0.044 | entospletinib 0.033

CHEK1 (UniProt O14757)
active: [4] 0.242
inactive: nilotinib -0.011 | [1] -0.158 | dasatinib 0.02 | [2] -0.048 | [3] -0.007 | quisinostat -0.032 | tipifarnib 0.016 | [5] 0.003 | [6] -0.042 | [7] 0.008 | vorinostat 0.086 | silmitasertib 0.168 | [8] -0.014 | entospletinib 0.009

DIAPH3 (UniProt Q9NSV4)
active: vorinostat -0.584
inactive: nilotinib -0.019 | [1] 0.019 | dasatinib -0.167 | [2] -0.021 | [3] 0.029 | quisinostat -0.093 | tipifarnib -0.041 | [4] 0.057 | [5] 0.077 | [6] 0.019 | [7] -0.047 | silmitasertib 0.067 | [8] -0.006 | entospletinib -0.017

CYP51A1 (UniProt Q16850)
active: tipifarnib 0.664 | [8] 0.864
inactive: nilotinib 0.124 | [1] -0.026 | dasatinib 0.048 | [2] 0.034 | [3] 0.083 | quisinostat -0.021 | [4] -0.016 | [5] -0.009 | [6] -0.081 | [7] -0.065 | vorinostat 0.017 | silmitasertib -0.084 | entospletinib 0.024

CLP1 (UniProt Q92989)
UniProt Q92989, sequence (Q92989 whole entry, looked up): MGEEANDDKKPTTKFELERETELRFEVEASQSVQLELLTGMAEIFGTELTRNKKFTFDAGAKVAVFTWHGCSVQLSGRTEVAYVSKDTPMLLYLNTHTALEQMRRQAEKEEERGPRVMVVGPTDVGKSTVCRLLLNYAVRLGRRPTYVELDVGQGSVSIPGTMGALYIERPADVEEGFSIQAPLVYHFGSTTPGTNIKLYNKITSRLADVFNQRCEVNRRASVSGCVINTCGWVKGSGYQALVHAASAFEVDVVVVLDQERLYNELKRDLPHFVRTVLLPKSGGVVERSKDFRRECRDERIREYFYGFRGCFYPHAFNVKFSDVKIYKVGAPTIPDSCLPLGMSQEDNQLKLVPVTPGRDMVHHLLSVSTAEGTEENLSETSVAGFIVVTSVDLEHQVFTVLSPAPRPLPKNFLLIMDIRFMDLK
active: vorinostat -0.307
inactive: nilotinib -0.029 | [1] 0.039 | dasatinib -0.037 | [2] -0.039 | [3] 0.119 | quisinostat -0.065 | tipifarnib -0.011 | [4] 0.029 | [5] -0.027 | [6] 0.026 | [7] 0.011 | silmitasertib 0.029 | [8] -0.027 | entospletinib 0.008

CHFR (UniProt Q96EP1)
UniProt Q96EP1, sequence (Q96EP1 whole entry, looked up): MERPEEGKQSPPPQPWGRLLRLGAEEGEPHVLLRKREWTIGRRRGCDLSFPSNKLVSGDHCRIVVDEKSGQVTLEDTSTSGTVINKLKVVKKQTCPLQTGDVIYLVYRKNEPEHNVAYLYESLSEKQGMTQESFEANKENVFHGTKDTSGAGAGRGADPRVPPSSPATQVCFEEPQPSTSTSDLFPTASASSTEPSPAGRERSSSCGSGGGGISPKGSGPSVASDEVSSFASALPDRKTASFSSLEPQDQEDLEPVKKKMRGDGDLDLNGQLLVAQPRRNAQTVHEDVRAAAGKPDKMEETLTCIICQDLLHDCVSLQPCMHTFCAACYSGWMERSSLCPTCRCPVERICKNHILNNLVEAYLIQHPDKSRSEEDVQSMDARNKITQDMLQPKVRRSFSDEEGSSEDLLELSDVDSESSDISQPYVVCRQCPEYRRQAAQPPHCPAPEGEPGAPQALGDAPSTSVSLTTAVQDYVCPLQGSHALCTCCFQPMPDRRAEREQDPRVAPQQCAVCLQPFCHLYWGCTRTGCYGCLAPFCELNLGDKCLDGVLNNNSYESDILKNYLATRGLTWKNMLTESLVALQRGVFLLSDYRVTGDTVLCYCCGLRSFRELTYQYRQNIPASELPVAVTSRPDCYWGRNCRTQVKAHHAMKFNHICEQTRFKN
inactive: nilotinib 0.035 | [1] 0.082 | dasatinib 0.017 | [2] 0.019 | [3] 0.049 | quisinostat 0.02 | tipifarnib 0.013 | [4] 0.036 | [5] 0.246 | [6] 0.005 | [7] -0.219 | vorinostat -0.143 | silmitasertib 0.057 | [8] 0.004 | entospletinib -0.083

CORO7 isoform 3 (UniProt P57737)
UniProt P57737, sequence (P57737 whole entry, looked up): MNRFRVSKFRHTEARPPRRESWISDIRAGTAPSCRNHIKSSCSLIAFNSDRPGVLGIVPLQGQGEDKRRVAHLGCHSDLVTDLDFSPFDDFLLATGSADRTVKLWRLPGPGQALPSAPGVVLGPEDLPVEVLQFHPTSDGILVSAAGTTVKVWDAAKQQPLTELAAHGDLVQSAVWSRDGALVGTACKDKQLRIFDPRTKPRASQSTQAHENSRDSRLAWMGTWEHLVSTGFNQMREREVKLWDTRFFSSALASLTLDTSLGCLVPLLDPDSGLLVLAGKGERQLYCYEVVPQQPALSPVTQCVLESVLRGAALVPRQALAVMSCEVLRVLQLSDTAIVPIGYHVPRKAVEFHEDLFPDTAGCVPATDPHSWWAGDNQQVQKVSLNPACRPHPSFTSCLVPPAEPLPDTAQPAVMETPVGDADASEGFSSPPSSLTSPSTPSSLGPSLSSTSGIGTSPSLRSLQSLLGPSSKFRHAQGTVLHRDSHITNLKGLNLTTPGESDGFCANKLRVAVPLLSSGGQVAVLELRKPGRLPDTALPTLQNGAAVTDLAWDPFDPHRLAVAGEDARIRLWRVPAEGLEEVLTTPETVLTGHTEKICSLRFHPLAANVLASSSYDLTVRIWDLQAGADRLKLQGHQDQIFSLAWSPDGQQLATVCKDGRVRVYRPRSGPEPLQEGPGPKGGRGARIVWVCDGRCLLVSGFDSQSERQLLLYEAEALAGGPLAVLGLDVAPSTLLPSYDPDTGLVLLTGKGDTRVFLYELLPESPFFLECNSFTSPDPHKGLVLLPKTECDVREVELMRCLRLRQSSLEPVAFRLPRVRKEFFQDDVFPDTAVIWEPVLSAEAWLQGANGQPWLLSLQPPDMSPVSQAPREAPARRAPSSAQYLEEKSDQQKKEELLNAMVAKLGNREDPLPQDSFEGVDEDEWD
inactive: nilotinib -0.006 | [1] 0.003 | dasatinib -0.032 | [2] 0.01 | [3] 0.019 | quisinostat -0.026 | tipifarnib 0.005 | [4] 0.012 | [5] -0.016 | [6] -0.013 | [7] -0.045 | vorinostat -0.176 | silmitasertib 0.042 | [8] 0.004 | entospletinib 0.005

DENND6A (UniProt Q8IWF6)
UniProt Q8IWF6, sequence (Q8IWF6 whole entry, looked up): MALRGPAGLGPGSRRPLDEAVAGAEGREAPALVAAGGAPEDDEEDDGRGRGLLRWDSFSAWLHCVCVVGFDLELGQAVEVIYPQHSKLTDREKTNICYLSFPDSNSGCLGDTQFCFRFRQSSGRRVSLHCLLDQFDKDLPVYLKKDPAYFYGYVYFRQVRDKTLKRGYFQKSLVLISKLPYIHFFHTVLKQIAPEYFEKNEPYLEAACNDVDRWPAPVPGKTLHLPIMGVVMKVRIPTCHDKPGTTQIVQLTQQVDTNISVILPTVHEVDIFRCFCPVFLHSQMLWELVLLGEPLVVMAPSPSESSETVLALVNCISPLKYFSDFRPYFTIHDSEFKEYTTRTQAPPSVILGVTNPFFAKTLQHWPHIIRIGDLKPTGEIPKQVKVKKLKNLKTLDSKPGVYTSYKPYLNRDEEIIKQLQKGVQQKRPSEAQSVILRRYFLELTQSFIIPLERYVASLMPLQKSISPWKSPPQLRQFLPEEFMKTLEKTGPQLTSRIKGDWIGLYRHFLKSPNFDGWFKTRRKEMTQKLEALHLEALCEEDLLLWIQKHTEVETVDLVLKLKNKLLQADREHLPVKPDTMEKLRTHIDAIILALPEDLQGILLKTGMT
inactive: nilotinib 0.012 | [1] -0.009 | dasatinib 0.053 | [2] 0.017 | [3] 0.095 | quisinostat -0.084 | tipifarnib -0.041 | [4] 0.018 | [5] -0.032 | [6] -0.011 | [7] -0.049 | silmitasertib 0.1 | [8] -0.07 | entospletinib -0.051
active: vorinostat -0.38
